Several values for one entry are separate records, joined by “and”; a condition that tells them apart may be missing. Equal entries are not always repeated. Inconclusive results are not listed. Some compounds were tested as several samples or in several runs, with calls that do not always agree. Activity calls are given as the source filed them. Unless noted, calls follow the shape of the full dose curve.
What was measured:
[1] = Cell Viability - Renal Proximal Tubule (AID 545; active = well fitted curve in the direction sought with a large enough effect; an effect the other way counts as inactive or inconclusive;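 also: cells exposed to compound for 40 hours; 0% = DMSO only and -100% = 100 µM tamoxifen; nearly all actives have a fitted effect of over 40% in size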)
How it was run: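 Viability taken as intracellular ATP (CellTiter-Glo luminescence) after 40 hr, 37 °C compound treatment of primary proximal tubule cells from rat kidney, 1000 cells/well; Hill-equation fits of qHTS concentration-response data gave AC50.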

[2] = Cell Viability - Mesenchymal (AID 546; active = well fitted curve in the direction sought with a large enough effect; an effect the other way counts as inactive or inconclusive;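 also: cells exposed to compound for 40 hours before reading; 0% = DMSO only and -100% = 100 µM tamoxifen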)
How it was run: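 Human kidney mesenchymal cells from normal renal glomeruli, 1000 cells/well, rested 5 hr at 37 °C, then treated 40 hr at 37 °C in complete medium. Cellular ATP read by CellTiter-Glo luminescence; AC50 from Hill-equation fits.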

[3] = biological target: Bile acid receptor (Homo sapiens) (UniProt Q96RI1); test: qHTS assay for small molecule antagonists of farnesoid X receptor signaling (AID 588526); also: potency is read from the fitted curve at half-maximal effect
Bile acid receptor (Homo sapiens), sequence (Q96RI1 whole entry, looked up): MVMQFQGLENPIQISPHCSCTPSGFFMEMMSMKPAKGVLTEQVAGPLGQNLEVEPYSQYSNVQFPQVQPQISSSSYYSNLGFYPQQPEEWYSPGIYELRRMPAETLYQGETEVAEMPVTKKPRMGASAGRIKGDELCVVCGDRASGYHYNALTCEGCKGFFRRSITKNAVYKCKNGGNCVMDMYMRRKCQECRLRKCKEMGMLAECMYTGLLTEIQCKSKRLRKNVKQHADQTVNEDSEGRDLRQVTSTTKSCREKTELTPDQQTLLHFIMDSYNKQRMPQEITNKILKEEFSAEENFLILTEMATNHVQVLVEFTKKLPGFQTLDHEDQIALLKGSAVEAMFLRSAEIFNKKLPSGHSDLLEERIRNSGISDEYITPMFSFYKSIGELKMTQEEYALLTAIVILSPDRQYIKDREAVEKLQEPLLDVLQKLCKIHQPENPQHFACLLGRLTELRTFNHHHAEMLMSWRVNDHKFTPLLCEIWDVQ
How it was run: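 Antagonist mode: titrated compounds tested against chenodeoxycholic acid stimulation (normalized to 50 uM CDCA and DMSO) in GeneBLAzer HEK293T cells for 16 h. Beta-lactamase read by CCF4 fluorescence; IC50 from Hill fits.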

[4] = biological target: Glucocorticoid receptor (Homo sapiens) (UniProt P04150); test: qHTS assay for small molecule agonists of glucocorticoid receptor signaling (AID 588532; active = well fitted curve in the direction sought with a large enough effect in the signal ratio, with a control signal flat; the % refers to the signal ratio;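 also: 100% = dexamethasone at 0.1 µM and 0% = DMSO only wells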); details: HeLa MMTV-bla, beta-lactamase ratio, agonist, 18 h; stronger effect = higher value; percent of dexamethasone control, DMSO zero
Glucocorticoid receptor (Homo sapiens), sequence (P04150 whole entry, looked up): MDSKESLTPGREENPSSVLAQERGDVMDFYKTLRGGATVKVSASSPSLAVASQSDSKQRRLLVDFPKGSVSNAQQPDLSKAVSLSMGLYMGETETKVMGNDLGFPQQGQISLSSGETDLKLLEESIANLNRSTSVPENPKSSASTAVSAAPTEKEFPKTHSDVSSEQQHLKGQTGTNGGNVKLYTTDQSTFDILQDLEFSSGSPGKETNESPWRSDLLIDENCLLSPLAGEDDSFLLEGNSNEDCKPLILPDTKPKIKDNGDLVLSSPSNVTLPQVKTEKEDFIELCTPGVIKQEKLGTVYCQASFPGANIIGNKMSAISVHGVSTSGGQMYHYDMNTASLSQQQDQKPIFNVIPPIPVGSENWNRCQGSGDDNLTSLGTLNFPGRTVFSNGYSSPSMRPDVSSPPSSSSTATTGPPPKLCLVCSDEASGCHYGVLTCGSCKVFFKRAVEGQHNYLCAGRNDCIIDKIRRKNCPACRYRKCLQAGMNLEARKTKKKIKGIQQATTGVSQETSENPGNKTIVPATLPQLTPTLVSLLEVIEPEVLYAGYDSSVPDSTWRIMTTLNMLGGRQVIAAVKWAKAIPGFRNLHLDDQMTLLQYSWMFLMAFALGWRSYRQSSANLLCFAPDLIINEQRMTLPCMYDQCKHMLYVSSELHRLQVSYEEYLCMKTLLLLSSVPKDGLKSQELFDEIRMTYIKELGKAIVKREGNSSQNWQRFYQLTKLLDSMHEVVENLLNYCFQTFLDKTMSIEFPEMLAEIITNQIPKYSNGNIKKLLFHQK
How it was run: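 HeLa GRE-bla reporter cells; 18 h compound exposure at 37 C; 2 h CCF4 loading at room temperature; fluorescence at 460 and 530 nm; EC50 by Hill equation.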

[5] = biological target: Glucocorticoid receptor (Homo sapiens) (UniProt P04150); test: qHTS assay for small molecule antagonists of glucocorticoid receptor signaling (AID 588533; active = well fitted inhibition curve with a large enough effect in the signal ratio, with a control signal flat, not every such curve was filed as active; the % refers to the signal ratio; also: potency is read from the fitted curve at half-maximal effect)
How it was run: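 Antagonist-mode qHTS: compound titrations added to GRE-bla HeLa cells, then dexamethasone 2 nM final; 18 h, 37 C. CCF4 FRET fluorescence normalized to dexamethasone and DMSO; IC50 from Hill fit.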

[6] = qHTS assay for small molecule antagonists of peroxisome proliferator-activated receptor delta signaling (AID 588535; active = well fitted inhibition curve with a large enough effect in the signal ratio, with a control signal flat, not every such curve was filed as active; the % refers to the signal ratio;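 as to max response: cells co-treated with a PPAR-delta agonist as stimulator during compound exposure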); details: HEK293T PPARd-UAS-bla, beta-lactamase FRET ratio, 18 h; 460 nm channel
How it was run: (§1)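 Cells were seeded at 4000 per well in assay medium containing 2% charcoal/dextran FBS and held 5 hrs at 37 C. Compounds were then added for 18 hrs. CCF4 substrate was applied for 2 hrs at room temperature before fluorescence reading.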

[7] = biological target: Peroxisome proliferator-activated receptor delta (Homo sapiens) (UniProt Q03181); test: as above
Peroxisome proliferator-activated receptor delta (Homo sapiens), sequence (Q03181 whole entry, looked up): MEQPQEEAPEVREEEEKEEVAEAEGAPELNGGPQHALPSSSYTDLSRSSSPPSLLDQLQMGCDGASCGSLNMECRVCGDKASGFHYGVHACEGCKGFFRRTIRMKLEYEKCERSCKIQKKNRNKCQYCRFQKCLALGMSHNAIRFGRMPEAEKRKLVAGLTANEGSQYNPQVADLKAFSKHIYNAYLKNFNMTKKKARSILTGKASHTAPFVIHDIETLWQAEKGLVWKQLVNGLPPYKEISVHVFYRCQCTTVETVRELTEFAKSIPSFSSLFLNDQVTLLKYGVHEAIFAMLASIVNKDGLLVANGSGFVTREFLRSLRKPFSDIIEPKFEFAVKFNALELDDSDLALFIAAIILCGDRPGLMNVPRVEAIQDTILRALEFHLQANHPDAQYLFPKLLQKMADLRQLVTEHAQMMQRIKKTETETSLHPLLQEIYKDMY
How it was run: as §1

[8] = biological target: Vitamin D3 receptor (Homo sapiens) (UniProt P11473); test: qHTS assay for small molecule antagonists of vitamin D receptor signaling (AID 588541);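 also: receptor activated by calcitriol during compound treatment; series mostly up to about 77 µM; % is scaled to controls: 0 for no effect and ±100 for the full control effect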
Vitamin D3 receptor (Homo sapiens), sequence (P11473 whole entry, looked up): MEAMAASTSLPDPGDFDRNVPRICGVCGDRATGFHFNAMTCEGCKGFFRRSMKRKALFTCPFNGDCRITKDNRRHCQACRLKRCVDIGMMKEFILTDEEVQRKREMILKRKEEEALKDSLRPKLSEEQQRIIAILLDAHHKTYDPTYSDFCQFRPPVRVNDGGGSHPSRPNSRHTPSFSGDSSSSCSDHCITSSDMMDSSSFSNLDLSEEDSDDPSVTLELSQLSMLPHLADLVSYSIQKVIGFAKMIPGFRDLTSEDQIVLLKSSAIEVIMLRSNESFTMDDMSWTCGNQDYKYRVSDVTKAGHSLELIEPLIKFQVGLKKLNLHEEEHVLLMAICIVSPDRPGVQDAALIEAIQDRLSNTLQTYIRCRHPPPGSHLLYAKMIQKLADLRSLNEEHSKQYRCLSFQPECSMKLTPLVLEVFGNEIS
How it was run: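 VDR-UAS-bla HEK293T cells in 2% charcoal-stripped FBS were stimulated with 1-alpha,25-dihydroxyvitamin D3 (3 nM final) plus compound for 16 h at 37 C. The beta-lactamase CCF4 readout was normalized to 50 nM agonist and DMSO, and Hill fits gave IC50.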

[9] = biological target: Vitamin D3 receptor (Homo sapiens) (UniProt P11473); test: qHTS assay for small molecule agonists of vitamin D receptor signaling (AID 588543);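 also: 0% = DMSO basal and 100% = reference agonist control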
How it was run: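 Agonist-mode beta-lactamase reporter: HEK293T VDR-UAS-bla cells in charcoal-stripped 2% FBS, compound series 16 h 37 C, CCF4 2 h RT. EC50 from Hill fit, scaled against DMSO and 50 nM calcitriol control.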

[10] = qHTS assay for small molecule agonists of retinoid X receptor alpha signaling (AID 588544); details: HEK293T RXRa-UAS-bla, beta-lactamase reporter, 18 h; 530 nm emission;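 as to activation: 0% = DMSO basal wells and 100% = reference agonist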
[11] = biological target: Retinoic acid receptor RXR-alpha (Homo sapiens) (UniProt P19793); test: as above
Retinoic acid receptor RXR-alpha (Homo sapiens), sequence (P19793 whole entry, looked up): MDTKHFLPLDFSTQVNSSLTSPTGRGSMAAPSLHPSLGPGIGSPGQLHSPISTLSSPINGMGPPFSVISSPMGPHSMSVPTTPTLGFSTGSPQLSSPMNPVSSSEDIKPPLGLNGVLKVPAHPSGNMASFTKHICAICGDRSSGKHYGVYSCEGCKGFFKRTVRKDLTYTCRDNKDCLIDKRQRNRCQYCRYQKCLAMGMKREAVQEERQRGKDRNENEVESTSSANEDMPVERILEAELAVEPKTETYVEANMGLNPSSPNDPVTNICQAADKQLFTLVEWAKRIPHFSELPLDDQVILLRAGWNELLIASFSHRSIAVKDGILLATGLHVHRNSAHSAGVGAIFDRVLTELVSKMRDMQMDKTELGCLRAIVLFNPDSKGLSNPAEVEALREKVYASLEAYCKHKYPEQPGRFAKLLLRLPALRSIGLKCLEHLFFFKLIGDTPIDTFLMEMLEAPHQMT

[12] = biological target: Thyroid hormone receptor beta (Homo sapiens) (UniProt P10828); test: qHTS assay for small molecule agonists of thyroid hormone receptor beta signaling (AID 588545);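 also: 0% = DMSO only and 100% = 10 nM T3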
Thyroid hormone receptor beta (Homo sapiens), sequence (P10828 whole entry, looked up): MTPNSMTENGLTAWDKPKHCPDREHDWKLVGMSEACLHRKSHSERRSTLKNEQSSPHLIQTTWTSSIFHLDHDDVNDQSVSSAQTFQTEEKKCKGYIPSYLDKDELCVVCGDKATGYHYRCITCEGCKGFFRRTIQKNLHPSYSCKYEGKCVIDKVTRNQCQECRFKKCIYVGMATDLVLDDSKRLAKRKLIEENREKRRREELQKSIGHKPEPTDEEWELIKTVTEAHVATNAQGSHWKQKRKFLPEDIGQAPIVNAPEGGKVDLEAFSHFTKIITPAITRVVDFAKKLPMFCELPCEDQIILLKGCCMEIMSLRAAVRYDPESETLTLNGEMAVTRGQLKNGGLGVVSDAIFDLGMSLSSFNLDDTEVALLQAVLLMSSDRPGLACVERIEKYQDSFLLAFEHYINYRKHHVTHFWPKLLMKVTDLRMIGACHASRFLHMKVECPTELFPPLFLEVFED
How it was run: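 Efficacy and EC50 values derive from Hill fits of qHTS titration data, normalized to 10 nM T3 and DMSO-only wells. HEK 293 reporter cells were stimulated for 18 hrs at 37 C, with beta-lactamase activity measured by CCF4 fluorescence.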

[13] = biological target: Voltage-gated inwardly rectifying potassium channel KCNH2 (Homo sapiens) (UniProt Q12809); test: qHTS Assay for Small Molecule Inhibitors of the Human hERG Channel Activity (AID 588834; active = well fitted curve in the direction sought with a large enough effect; an effect the other way counts as inactive or inconclusive;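 also: top concentration of the series differs between compounds; % is scaled to controls: 0 for no effect and ±100 for the full control effect; lower thallium flux fluorescence means stronger hERG block; nearly all actives have a fitted effect of over 50% in size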)
Voltage-gated inwardly rectifying potassium channel KCNH2 (Homo sapiens), sequence (Q12809 whole entry, looked up): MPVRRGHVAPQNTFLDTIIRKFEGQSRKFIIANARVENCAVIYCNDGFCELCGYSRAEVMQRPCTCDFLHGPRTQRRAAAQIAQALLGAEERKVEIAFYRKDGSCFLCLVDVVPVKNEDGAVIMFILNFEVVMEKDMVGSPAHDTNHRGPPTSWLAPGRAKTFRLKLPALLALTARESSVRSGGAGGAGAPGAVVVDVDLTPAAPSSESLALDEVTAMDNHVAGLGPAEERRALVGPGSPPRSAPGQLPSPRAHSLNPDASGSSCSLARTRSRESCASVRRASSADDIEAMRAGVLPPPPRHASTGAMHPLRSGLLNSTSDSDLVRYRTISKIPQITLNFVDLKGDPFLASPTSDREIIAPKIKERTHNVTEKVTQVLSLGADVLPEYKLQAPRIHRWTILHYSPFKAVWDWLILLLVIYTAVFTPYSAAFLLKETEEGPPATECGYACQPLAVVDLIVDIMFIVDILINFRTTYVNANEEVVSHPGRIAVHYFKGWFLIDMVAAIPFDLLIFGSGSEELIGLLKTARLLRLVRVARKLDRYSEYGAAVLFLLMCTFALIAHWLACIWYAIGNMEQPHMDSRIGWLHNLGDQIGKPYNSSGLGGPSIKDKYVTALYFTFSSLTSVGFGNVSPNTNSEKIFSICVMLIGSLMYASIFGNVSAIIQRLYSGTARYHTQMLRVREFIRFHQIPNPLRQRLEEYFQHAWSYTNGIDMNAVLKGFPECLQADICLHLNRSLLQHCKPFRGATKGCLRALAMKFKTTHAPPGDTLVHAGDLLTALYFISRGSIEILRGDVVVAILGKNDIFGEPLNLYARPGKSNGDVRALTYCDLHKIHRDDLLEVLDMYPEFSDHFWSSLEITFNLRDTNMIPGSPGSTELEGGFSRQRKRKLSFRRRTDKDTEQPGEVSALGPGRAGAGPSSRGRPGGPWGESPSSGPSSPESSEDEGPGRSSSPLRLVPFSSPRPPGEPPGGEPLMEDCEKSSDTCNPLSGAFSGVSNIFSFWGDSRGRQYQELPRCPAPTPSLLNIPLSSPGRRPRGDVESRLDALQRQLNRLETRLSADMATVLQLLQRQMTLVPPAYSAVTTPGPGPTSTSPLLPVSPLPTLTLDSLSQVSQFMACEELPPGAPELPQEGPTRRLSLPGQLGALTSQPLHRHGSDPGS
How it was run: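 Kinetic FDSS fluorescence; U2OS + hERG BacMam (~100 virus particles/cell); FluxOR Tl+ flux; ~10 min cpd; AC50 (Hill).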

[14] = qHTS assay for small molecule agonists of the antioxidant response element (ARE) signaling pathway (AID 651741; active = well fitted activation curve with a large enough effect in the signal ratio; the % refers to the signal ratio; also: potency is read from the fitted curve at half-maximal effect); details: HepG2 ARE-bla reporter, beta-lactamase FRET ratio, 16 h
How it was run: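 HepG2 ARE-bla cells plated at 2,000 cells/well and incubated 5 h at 37 C/5% CO2 received 23 nL compound in DMSO. After 16 h at 37 C, LiveBLAzer B/G FRET substrate was applied for 2 h at room temperature and fluorescence read.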

[15] = qHTS assay for small molecule activators of the p53 signaling pathway (AID 651743; active = well fitted activation curve with a large enough effect in the signal ratio, not every such curve was filed as active; the % refers to the signal ratio; also: potency is read from the fitted curve at half-maximal effect); details: HCT-116 p53RE-bla, beta-lactamase FRET ratio, 16 h; activation: stronger effect = higher value
How it was run: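 HCT-116 p53RE-bla, 4,000 cells/well; 5 h settle; cpd/DMSO 16 h, 37 C; LiveBLAzer B/G 2 h RT; fluorescence intensity.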

[16] = qHTS assay for small molecule activators of the nuclear factor-kappa B (NF-kB) signaling pathway (AID 651749; active = well fitted activation curve with a large enough effect in the signal ratio; the % refers to the signal ratio; also: series mostly up to about 77 µM; % of control where 0% means no effect); details: NF-kB-bla ME-180 cells, beta-lactamase FRET ratio, 16 h; stronger effect = higher value
How it was run: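 Incubation lasted 16 hr at 37C in 5% CO2 after 23 nL compound addition to ME-180 NF-kB-bla cells. Activation appears as beta-lactamase-mediated FRET loss.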

[17] = qHTS assay for small molecule disruptors of the mitochondrial membrane potential - 1 hr assay (AID 651754); also: potency is read from the fitted curve at half-maximal effect; nearly all actives have a fitted effect of over 35% in size
How it was run: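 HepG2 cells, attached overnight at 37C, were exposed to compound or DMSO vehicle for 1 hr at 37C, 5% CO2, then stained with Mito-MPS dye for 30 min. Red aggregate versus green monomer fluorescence reports membrane potential.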

[18] = biological target: Tumor necrosis factor (Homo sapiens) (UniProt P01375); test: qHTS assay to identify small molecules that stimulate Tumor Necrosis Factor-alpha (TNF-alpha) secretion (AID 651757; active = well fitted curve in the direction sought with a large enough effect in the signal ratio; the % refers to the signal ratio; also: 0% is about no effect)
Tumor necrosis factor (Homo sapiens), sequence (P01375 whole entry, looked up): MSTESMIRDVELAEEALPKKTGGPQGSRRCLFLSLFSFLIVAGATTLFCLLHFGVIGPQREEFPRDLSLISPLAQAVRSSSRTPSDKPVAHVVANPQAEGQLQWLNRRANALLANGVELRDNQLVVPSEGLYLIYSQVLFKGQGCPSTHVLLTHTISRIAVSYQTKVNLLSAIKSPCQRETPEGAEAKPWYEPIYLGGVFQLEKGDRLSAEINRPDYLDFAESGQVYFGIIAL
How it was run: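 THP-1 cells were exposed to compounds for 17 hrs at 37 C, after which secreted TNF-alpha was measured by homogeneous HTRF (TR-FRET) using cryptate- and XL665-labeled anti-TNF-alpha antibodies, read after 3 hr at room temperature.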

[19] = qHTS assay to identify small molecules that stimulate interleukin-8 (IL-8) secretion (AID 651758; active = well fitted activation curve with a large enough effect in the signal ratio; the % refers to the signal ratio; also: 0% is about no effect)
How it was run: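 THP-1 cells (2000/well) exposed to compound 16 h at 37 C; secreted IL-8 then detected by HTRF with cryptate- and XL665-labelled anti-IL-8 antibody pair after 1-3 h at room temperature.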

[20] = biological target: Nuclear receptor subfamily 1 group I member 2 (Rattus norvegicus) (UniProt Q9R1A7); test: qHTS assay for small molecule activators of the rat pregnane X receptor (rPXR) signaling pathway (AID 651751; call rule not given here; also: 0% is about no effect); details: rPXR reporter cells, luciferase (One-Glo), 24 h
Nuclear receptor subfamily 1 group I member 2 (Rattus norvegicus), sequence (Q9R1A7 whole entry, looked up): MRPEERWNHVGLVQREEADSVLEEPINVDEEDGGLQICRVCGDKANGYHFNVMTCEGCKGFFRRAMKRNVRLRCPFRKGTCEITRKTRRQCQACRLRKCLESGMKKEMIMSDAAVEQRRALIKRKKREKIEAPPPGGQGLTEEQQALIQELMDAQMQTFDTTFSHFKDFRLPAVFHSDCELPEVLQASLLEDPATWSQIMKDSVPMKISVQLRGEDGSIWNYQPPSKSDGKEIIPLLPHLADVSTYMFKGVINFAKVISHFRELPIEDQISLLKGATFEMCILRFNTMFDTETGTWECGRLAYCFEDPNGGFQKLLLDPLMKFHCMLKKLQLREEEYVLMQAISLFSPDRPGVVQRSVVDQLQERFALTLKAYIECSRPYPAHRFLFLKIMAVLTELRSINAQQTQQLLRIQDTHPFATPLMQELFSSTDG

CC(C)(c1cc(Br)c(O)c(Br)c1)c1cc(Br)c(O)c(Br)c1
active: Potency [5] 44.7 µM | Potency [14] 29.8 µM and 23.7 µM and 48.6 µM | Potency [15] 28.2 µM | Potency [17] 18.8 µM
-3.55% and -29% and 5.87%: max response [6]
inactive: outcome [1] | outcome [2] | activation [4] -10.8% and 25.4% and -11.2% | outcome [7] | outcome [8] | outcome [9] | outcome [11] | outcome [12] | Potency [13] | activation [16] 2.39% and 3.54% and 2.16% | Potency [18] | outcome [19] | max response [20] 4.59% and 7.9% and 1.02%
28.2 µM (active) and inactive: Potency [3]
4.03% and -9.48% and 2.35%: max response [10]
